Bioassay records as filed in PubChem.
Most compounds without a hit are left out; they make up all but 27% or so of the library.
CYP2C9 inhib – human CYP2C9 inhibition; P11712; CYP2C9 Supersomes, luciferin-H conversion, luminescence; inhibition, % at 5 µM; actives 20% (n = 96,000); AID 777;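 active = blocking of liver enzyme CYP2C9 beyond about 50% at 5 µM, limit read from the data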
Pyk2 oligo antag – Pyk2 (human) oligomerization antagonism. Q14289. actives 0.83% (n = 99,000). AID 1347419. z-score (the deposit names both 25 µM and 10 µM). Q293 cells, Pyk2 FERM NanoBiT luminescence; hits give low values;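 active = Z-score of -3 or lower, scaled per plate to the spread of control and sample wells; inactive = z-score above -3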;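 also: negative z-score means lost luminescence so less FERM oligomerization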
CYP2C19 inh – inhibitors of human CYP2C19; CYP2C19 Supersomes, luciferin-H EGE luminescence, 30 min; inhibition, % at 5 µM; actives 21% (n = 96,000); AID 778;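 active = CYP2C19 inhibition above a set limit at 5 µM in the primary screen, cut at about 50% in these data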;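 also: plate controls were negative control wells for no effect and 2.5 mM tranylcypromine positive control for full effect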
Target sequence (P33261 whole entry, looked up): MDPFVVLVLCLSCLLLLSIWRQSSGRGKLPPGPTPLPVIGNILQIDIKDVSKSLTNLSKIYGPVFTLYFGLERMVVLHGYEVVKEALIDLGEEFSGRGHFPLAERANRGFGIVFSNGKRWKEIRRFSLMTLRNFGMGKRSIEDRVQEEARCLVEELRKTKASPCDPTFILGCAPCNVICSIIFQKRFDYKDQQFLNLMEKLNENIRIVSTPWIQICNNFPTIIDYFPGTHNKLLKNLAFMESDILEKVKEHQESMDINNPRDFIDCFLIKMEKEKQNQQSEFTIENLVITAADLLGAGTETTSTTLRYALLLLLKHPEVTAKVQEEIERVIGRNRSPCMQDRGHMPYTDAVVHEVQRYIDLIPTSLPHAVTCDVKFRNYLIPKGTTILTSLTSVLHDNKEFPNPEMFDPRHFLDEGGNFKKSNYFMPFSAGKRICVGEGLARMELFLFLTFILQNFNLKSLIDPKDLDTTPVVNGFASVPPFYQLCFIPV
CYP2C19 activ – activators of human cytochrome P450 2C19; P33261; recombinant CYP2C19, luciferin-H EGE luminescence; hits give high values; 0 = fully inhibited enzyme, 1 = untreated enzyme; AID 1025; 96,000 tested, under 10 active; activation factor at 5 µM;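 active = activation factor of at least 2 at 5 µM in the primary screen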;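 also: 0 = wells with 2.5 mM tranylcypromine and 1 = vehicle-only wells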
CYP2C9 activ – activators of human CYP2C9 | P11712 | recombinant CYP2C9, luciferin-H conversion, luminescence; hits give high values; factor 1 = untreated enzyme, 0 = blocked | activation factor at 5 µM | actives 1.4% (n = 96,000);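 active = activation factor of 2 or more for CYP2C9 at a 5 µM dose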;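 also: 0 = sulfaphenazole-blocked wells and 1 = vehicle-only wells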
Cav32 inh – inhibitors of human Cav3.2 T-type calcium channel; Cav3.2-expressing cells, Fluo-4 calcium fluorescence FDSS; hits give low values; B-score at 10 µM; actives 4% (n = 100,000);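 active = single-dose well whose peak fluorescence ratio is a statistical outlier from its plate by either plate-standardised score or position-corrected B-score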
The depositor's hits bear a star.

Screening COc1cc(NS(=O)(=O)c2cc(C)ccc2OC)c(OC)cc1Cl returned CYP2C9 inhib 28.2, Pyk2 oligo antag -1.41, CYP2C19 inh 67.2*, CYP2C19 activ 0.3, CYP2C9 activ 0.7 and Cav32 inh -2.23.
`N#Cc1nc(-c2ccco2)oc1NCc1ccc(F)cc1` gave CYP2C9 inhib 81.6*, Pyk2 oligo antag -0.97, CYP2C19 inh 31.4, CYP2C19 activ 0.7, CYP2C9 activ 0.2 and Cav32 inh -1.13.
Screening O=C(CN1C(=O)COc2ccccc21)NCCC1=CCCCC1 returned CYP2C9 inhib 15.7, Pyk2 oligo antag 0.51, CYP2C19 inh 80.7*, CYP2C19 activ 0.2, CYP2C9 activ 0.8 and Cav32 inh -0.278.
For CS(=O)(=O)N(CC(=O)N1CCN(c2ccccc2)CC1)Cc1ccc(Cl)cc1 the results were CYP2C9 inhib 13.1, Pyk2 oligo antag 0.93, CYP2C19 inh 13.1, CYP2C19 activ 0.9, CYP2C9 activ 0.9 and Cav32 inh -2.21.
Screening CCn1cc(C2=NOC(C(=O)Nc3ccc4c(c3)OCO4)C2)c(C)n1 (configuration not stated) returned CYP2C9 inhib 44.6, Pyk2 oligo antag -0.04, CYP2C19 inh -3.6, CYP2C19 activ 1, CYP2C9 activ 0.6 and Cav32 inh 0.53.
`O=C(CN(c1ccc(F)cc1)S(=O)(=O)c1ccccc1)NCc1ccco1` gave CYP2C9 inhib 72.9*, Pyk2 oligo antag -1.87, CYP2C19 inh 50.9*, CYP2C19 activ 0.5, CYP2C9 activ 0.3 and Cav32 inh -0.872.
Screening O=C(CN1c2ccccc2Sc2ccccc21)NNC(=S)Nc1ccc(Cl)cc1Cl returned CYP2C9 inhib 80.0*, Pyk2 oligo antag -1.66, CYP2C19 inh -0.8, CYP2C19 activ 1 and CYP2C9 activ 0.2.
For CCCCCCCCOC(=O)c1ccc(N)cc1 the results were Pyk2 oligo antag -3.3* and Cav32 inh 0.133.
`O=C(C1CC1)N(CCc1ccccc1)Cc1nc2ccccc2c(=O)[nH]1` gave CYP2C9 inhib 58.0*, Pyk2 oligo antag 0.84, CYP2C19 inh 55.8*, CYP2C19 activ 0.4, CYP2C9 activ 0.4 and Cav32 inh 0.22.
CCCCn1nc(NC(=O)c2cccs2)c2cc3ccccc3nc21 was read as CYP2C9 inhib 46.5, Pyk2 oligo antag -3.15*, CYP2C19 inh 14.7, CYP2C19 activ 0.9, CYP2C9 activ 0.5 and Cav32 inh -4*.
For CCOc1ccccc1NC(=O)CSc1nnc2c(CC)c(C)nc(N)n12 the results were CYP2C9 inhib -37.4, Pyk2 oligo antag 0.4, CYP2C19 inh 20.2, CYP2C19 activ 0.8, CYP2C9 activ 1.4 and Cav32 inh -0.337.
For O=C(c1ccco1)N1CCN(C(c2ccccc2Cl)c2nnnn2CC2CCCO2)CC1 (configuration not stated) the results were CYP2C9 inhib -8.9, Pyk2 oligo antag 0.11, CYP2C19 inh -11.0, CYP2C19 activ 1.1, CYP2C9 activ 1.1 and Cav32 inh 0.317.
For COC(=O)c1cccc(C(=O)Nc2ccc(C)cc2Br)n1 the results were CYP2C9 inhib 54.5*, Pyk2 oligo antag -0.67, CYP2C19 inh 21.6, CYP2C19 activ 0.8 and CYP2C9 activ 0.5.
For CCOC(=O)c1ccc(N2C(=O)c3n[nH]c(C)c3C2c2cccnc2)cc1 (configuration not stated) the results were CYP2C9 inhib 67.5*, Pyk2 oligo antag -3.79*, CYP2C19 inh 29.9, CYP2C19 activ 0.7, CYP2C9 activ 0.3 and Cav32 inh 0.656.
Screening O=C(CN1CCCCCC1)Nc1ccc(F)c(F)c1F returned CYP2C9 inhib 8.0, Pyk2 oligo antag 0.34, CYP2C19 inh 71.6*, CYP2C19 activ 0.3, CYP2C9 activ 0.9 and Cav32 inh 0.156.
For O=C(OCCNc1ncc(C(F)(F)F)cc1Cl)c1ccc(S(=O)(=O)N2CCOCC2)cc1 the results were CYP2C9 inhib 27.4, Pyk2 oligo antag 1.22, CYP2C19 inh 69.1*, CYP2C19 activ 0.3, CYP2C9 activ 0.7 and Cav32 inh -0.556.
O=C(OCC(=O)N1c2ccccc2Sc2ccccc21)C1CC(=O)N(Cc2ccco2)C1 (configuration not stated) was read as CYP2C9 inhib 88.9*, Pyk2 oligo antag 0.23, CYP2C19 inh 70.4*, CYP2C19 activ 0.3, CYP2C9 activ 0.1 and Cav32 inh -1.75.
c1ccc(-c2nc(NCC3CCCO3)c3oc4ccccc4c3n2)cc1 (configuration not stated) was read as CYP2C9 inhib 14.5, Pyk2 oligo antag -0.71, CYP2C19 inh 15.1, CYP2C19 activ 0.8, CYP2C9 activ 0.9 and Cav32 inh 0.106.
`CCC1CCCCN1C(=S)NCc1ccccc1` (configuration not stated) gave Pyk2 oligo antag -0.2.
`CC(=O)Nc1cccc(NC(=O)c2cc3ccccc3o2)c1` gave CYP2C9 inhib -59.9, Pyk2 oligo antag -0.14, CYP2C19 inh 21.9, CYP2C19 activ 0.8, CYP2C9 activ 1.6 and Cav32 inh 0.17.
`CCN1CCN(c2ncc(C(=O)Nc3ccccc3C(=O)OC)c3ccccc23)CC1` gave CYP2C9 inhib 55.7*, Pyk2 oligo antag -0.43, CYP2C19 inh 9.9, CYP2C19 activ 0.9, CYP2C9 activ 0.4 and Cav32 inh 0.773.
Screening Cc1ccc(C(=O)CC2(O)C(=O)N(CCc3ccccc3)c3ccc(Br)cc32)o1 (configuration not stated) returned CYP2C9 inhib 93.3*, Pyk2 oligo antag -1.51, CYP2C19 inh 97.9*, CYP2C19 activ 0, CYP2C9 activ 0.1 and Cav32 inh -7.13*.
`COc1cccc(-n2nnnc2SCC(=O)Nc2cccc(NC(C)=O)c2)c1` gave CYP2C9 inhib 50.5*, Pyk2 oligo antag 0.33, CYP2C19 inh 38.3, CYP2C19 activ 0.6, CYP2C9 activ 0.5 and Cav32 inh -0.0469.
O=C(Oc1cc(-c2ccccc2)no1)c1ccc(F)cc1 was read as CYP2C9 inhib -10.5, Pyk2 oligo antag 0.49, CYP2C19 inh -15.5, CYP2C19 activ 1.2, CYP2C9 activ 1.1 and Cav32 inh -0.0131.
`O=C(Nc1ccccn1)C(=O)N1CCCCC1` gave Pyk2 oligo antag 0.39 and Cav32 inh -0.429.
`CCC(CC)C(=O)c1c[nH]c(C(=O)NCCCN2CCOCC2)c1` gave CYP2C9 inhib 13.3, Pyk2 oligo antag 0.35, CYP2C19 inh 4.5, CYP2C19 activ 1 and CYP2C9 activ 0.9.
For CSc1ccccc1NC(=O)c1ccco1 the results were CYP2C9 inhib 2.5, Pyk2 oligo antag 0.03, CYP2C19 inh -4.4, CYP2C19 activ 1, CYP2C9 activ 1 and Cav32 inh 0.619.
For COCCNC(=O)c1onc(CSc2ccc(C)c(C)c2)c1C(=O)O the results were CYP2C9 inhib 23.6, CYP2C19 inh 32.9, CYP2C19 activ 0.7, CYP2C9 activ 0.8 and Cav32 inh 0.0118.
